Measurements from PubChem BioAssay AID2284058 (EPA ToxCast).
The source made the active and inactive calls. The calls were made as follows: active = hit-call score of the fitted dose curve at least 0.9, where 1 is the maximum; inactive = score below 0.9.

biological target: CYP2C9, CYP2C9 (gene 1559) (UniProt P11712); assay: ERF_FR_ADME_hCYP2C9: Eurofins (ERF) CYP450-related Enzyme Activity (ADME) Assay for CYP2C9
Experimental: ERF_FR_ADME_hCYP2C9 is a biochemical, single-readout assay that uses extracted gene-proteins in a cell-free assay. Measurements were taken 0.66 hour after chemical dosing in a 96-well plate. See CYP2C9 inhibition (recombinant, MFC substrate).ERF_FR_ADME_hCYP2C9 is an assay component calculated from the ERF_FR_ADME_hCYP2C9 assay. It is designed to measure enzyme activity using a type of enzyme reporter as detected by fluorescence intensity of HFC with fluorimetry technology.Data from the assay component ERF_FR_ADME_hCYP2C9 was analyzed at the assay endpoint, ERF_FR_ADME_hCYP2C9, in the positive analysis fitting direction relative to acetonitrile as the negative control and baseline of activity. Using a type of enzyme reporter, loss-of-signal activity can be used to understand changes in enzymatic activity as they relate to gene CYP2C9. To generalize the intended target to other relatable targets, this assay endpoint is annotated to the cyp intended target family, where the subfamily is steroidogenesis-related.
Human cells are incubated for 15 minutes at 37C with Diclofenac as substrate and Sulfaphenazole as control inhibitor. Test Sample Requirements: Minimum for 1) Screen: 25 ul of 10 mM stock -OR- 1 mg (pre-weighed) for 10 uM final testing. 2) Dose Response: 60 ul of 10 mM stock -OR- 1 mg (pre-weighed). […]

CYP2C9, CYP2C9 (gene 1559), sequence (P11712 whole entry, looked up): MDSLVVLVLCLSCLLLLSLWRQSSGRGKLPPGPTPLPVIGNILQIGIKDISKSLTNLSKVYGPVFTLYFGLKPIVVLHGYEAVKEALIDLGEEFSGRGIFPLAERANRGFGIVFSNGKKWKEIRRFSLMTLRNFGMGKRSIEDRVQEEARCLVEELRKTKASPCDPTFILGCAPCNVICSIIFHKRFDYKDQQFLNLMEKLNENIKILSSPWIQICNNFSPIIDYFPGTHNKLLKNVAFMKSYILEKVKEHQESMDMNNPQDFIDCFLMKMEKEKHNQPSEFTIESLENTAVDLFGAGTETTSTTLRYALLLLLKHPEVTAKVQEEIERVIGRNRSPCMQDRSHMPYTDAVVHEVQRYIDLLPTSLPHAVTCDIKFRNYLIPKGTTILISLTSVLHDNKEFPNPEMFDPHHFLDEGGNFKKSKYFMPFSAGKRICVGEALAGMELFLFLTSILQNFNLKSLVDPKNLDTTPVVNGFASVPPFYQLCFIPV

| Structure (SMILES) | AC50 |
| --- | --- |
| O=C(/C=C/c1ccc(O)cc1)CC(=O)/C=C/c1ccc(O)cc1 | 502 nM (active) |
